Laboratory results taken from publication PMC5700166.
Positions count from the first letter of the chain named.

Tests used:
Assay in all cases: protein-binding microarray (PBM); PBM: ~300 nM protein, 6 mM HEPES pH 7.8, 80 mM KCl, 0.5 mM EDTA, 0.5 mM EGTA, 6% glycerol, 35 ng/ul poly-dIdC, 1% milk, 1 h, room temperature; Ap Aiptasia and Nv Nematostella (sea anemones) / Co Capsaspora / Aq Amphimedon (sponge) / Dm Drosophila / Hu human; RHD is the Rel homology domain; high values mean tight binding
Conditions in all cases: dsDNA, one strand shown
[1] = biological target: T1, GST-Ap-NF-kB RHD (Exaiptasia pallida (Aiptasia), UniProt A0A913YAJ5 2-422)
T1 sequence: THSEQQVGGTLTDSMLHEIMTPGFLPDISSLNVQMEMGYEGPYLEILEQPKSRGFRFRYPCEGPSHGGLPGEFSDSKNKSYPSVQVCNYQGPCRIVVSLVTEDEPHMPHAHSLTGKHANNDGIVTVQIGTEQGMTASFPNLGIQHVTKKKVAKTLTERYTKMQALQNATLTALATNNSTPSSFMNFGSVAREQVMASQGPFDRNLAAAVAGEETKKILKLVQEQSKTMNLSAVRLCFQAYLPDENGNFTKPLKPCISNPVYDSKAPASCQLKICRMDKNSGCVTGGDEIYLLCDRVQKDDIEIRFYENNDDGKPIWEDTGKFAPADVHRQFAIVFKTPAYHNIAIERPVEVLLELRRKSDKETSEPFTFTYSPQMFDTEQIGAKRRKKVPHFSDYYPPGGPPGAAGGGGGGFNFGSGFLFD

[2] = biological target: T2, GST-Nv-NF-kB (Cys allele) (Nematostella vectensis, UniProt E5G601 2-411)
T2 sequence: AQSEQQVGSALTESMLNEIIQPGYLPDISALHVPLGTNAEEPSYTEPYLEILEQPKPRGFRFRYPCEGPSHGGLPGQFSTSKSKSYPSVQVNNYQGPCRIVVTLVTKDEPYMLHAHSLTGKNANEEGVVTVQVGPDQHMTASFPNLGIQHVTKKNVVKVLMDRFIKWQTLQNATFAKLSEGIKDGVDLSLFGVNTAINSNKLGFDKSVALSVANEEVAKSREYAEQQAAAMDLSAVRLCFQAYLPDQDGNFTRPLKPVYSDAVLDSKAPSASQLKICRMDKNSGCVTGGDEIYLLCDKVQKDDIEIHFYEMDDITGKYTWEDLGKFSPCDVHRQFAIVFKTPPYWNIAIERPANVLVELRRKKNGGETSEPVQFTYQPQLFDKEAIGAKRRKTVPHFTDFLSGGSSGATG

[3] = biological target: T3, GST-Nv-NF-kB (Ser allele) (Nematostella vectensis, UniProt A7UNT2 2-411)
T3 sequence: T2 sequence with Q21R, C66S, S207N, E215Q, V217A, E225K, A268E, D399E

[4] = biological target: T4, GST-Co-NF-kB (Capsaspora owczarzaki, UniProt F1ARL5 200-546)
T4 sequence: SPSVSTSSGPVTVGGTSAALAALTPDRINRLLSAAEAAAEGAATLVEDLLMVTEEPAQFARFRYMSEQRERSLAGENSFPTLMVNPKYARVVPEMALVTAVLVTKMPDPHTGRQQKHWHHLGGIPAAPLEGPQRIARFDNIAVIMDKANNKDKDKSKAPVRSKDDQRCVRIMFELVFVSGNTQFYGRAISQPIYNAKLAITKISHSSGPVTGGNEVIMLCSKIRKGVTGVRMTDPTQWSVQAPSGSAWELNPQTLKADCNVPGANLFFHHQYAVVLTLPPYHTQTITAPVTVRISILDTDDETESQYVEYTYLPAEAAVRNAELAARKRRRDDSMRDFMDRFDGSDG

[5] = biological target: T5, GST-Dm-Relish (Drosophila melanogaster, UniProt Q94527 99-473)
T5 sequence: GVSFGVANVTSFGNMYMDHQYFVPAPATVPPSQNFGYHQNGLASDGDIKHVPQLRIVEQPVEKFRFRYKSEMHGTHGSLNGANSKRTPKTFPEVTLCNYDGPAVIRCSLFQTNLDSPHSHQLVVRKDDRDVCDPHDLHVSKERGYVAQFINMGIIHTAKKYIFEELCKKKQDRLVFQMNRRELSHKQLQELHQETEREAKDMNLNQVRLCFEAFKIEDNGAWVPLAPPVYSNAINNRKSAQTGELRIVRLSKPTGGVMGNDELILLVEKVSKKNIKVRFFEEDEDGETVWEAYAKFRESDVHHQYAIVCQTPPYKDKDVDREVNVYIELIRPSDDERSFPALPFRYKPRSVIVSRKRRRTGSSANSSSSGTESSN

[6] = biological target: T6, GST-Aq-NF-kB (Amphimedon queenslandica, UniProt A9Y5G7 2-389)
T6 sequence: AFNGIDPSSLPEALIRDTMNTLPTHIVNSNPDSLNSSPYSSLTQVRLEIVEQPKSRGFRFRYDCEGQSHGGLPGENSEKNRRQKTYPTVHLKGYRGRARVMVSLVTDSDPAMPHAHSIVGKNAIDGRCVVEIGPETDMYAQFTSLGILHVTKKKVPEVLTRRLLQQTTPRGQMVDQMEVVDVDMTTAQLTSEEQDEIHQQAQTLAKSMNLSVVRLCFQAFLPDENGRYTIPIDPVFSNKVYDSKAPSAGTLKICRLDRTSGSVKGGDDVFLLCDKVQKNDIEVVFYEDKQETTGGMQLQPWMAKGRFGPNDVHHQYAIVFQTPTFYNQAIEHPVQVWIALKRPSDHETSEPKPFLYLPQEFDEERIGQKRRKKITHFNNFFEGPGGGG

[7] = biological target: GST-Hu-p50 (Homo sapiens, UniProt P19838 7-356)
Sequence of GST-Hu-p50 (P19838 7-356): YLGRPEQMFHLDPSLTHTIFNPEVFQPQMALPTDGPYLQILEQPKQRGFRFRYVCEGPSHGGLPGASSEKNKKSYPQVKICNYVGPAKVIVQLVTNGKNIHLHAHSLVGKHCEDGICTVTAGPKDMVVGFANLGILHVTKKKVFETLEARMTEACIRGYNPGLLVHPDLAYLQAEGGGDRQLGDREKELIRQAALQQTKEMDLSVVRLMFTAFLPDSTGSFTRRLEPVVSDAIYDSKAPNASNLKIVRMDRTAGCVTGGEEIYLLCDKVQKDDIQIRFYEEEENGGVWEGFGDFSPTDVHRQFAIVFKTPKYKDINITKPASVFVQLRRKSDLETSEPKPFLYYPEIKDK

Row | Sequence | binding signal [1] [z-score] | binding signal [2] [z-score] | binding signal [3] [z-score] | binding signal [4] [z-score] | binding signal [5] [z-score] | binding signal [6] [z-score] | binding signal [7] [z-score]
1 | CCGATTAACATCATTAGGGGAAGTGATGTTAATCGGGTCTTGATTCGCTTGACGCTGCTG | 4.61 | 5.4 | 7.61 | 3.41 | 2.36 | 4.57 | 5.39
2 | CCGATTAACATCAGAATTTCCCATGATGTTAATCGGGTCTTGATTCGCTTGACGCTGCTG | 3.88 | 5.46 | 4.83 | 4.63 | 3.42 | 5.17 | 4.04
3 | CCGATTAACATCACCAACCCCCCTGATGTTAATCGGGTCTTGATTCGCTTGACGCTGCTG | 5.65 | 3.47 | 4.4 | 3.02 | 5.37 | 3.88 | 4.51
4 | CCGATTAACATCACGGTTTTCCCTGATGTTAATCGGGTCTTGATTCGCTTGACGCTGCTG | 3.99 | 5.02 | 6.45 | 4.63 | 4.43 | 5.43 | 3.91
5 | CCGATTAACATCAAGGGGGTACTTGATGTTAATCGGGTCTTGATTCGCTTGACGCTGCTG | 4.81 | 3.89 | 4.77 | 2.92 | 2.88 | 3.78 | 4.47
6 | CCGATTAACATCACGGGGGAAACTGATGTTAATCGGGTCTTGATTCGCTTGACGCTGCTG | 7.25 | 5.82 | 8.94 | 12.2 | 3.91 | 4.97 | 6.34
7 | CCGATTAACATCACTAGTCCCCCTGATGTTAATCGGGTCTTGATTCGCTTGACGCTGCTG | 4.7 | 3.39 | 3.45 | 3.98 | 2.58 | 3.81 | 3.46
8 | CCGATTAACATCAAATCCCCCCGTGATGTTAATCGGGTCTTGATTCGCTTGACGCTGCTG | 8.26 | 7.22 | 6.8 | 7.74 | 8.05 | 6.07 | 6.44
9 | CCGATTAACATCAGGGATTACCCTGATGTTAATCGGGTCTTGATTCGCTTGACGCTGCTG | 8.01 | 10 | 7.06 | 2.89 | 9.47 | 8.71 | 4.78
10 | CCGATTAACATCAAAGAATCCCCTGATGTTAATCGGGTCTTGATTCGCTTGACGCTGCTG | 8.71 | 9.68 | 11.8 | 4.06 | 9.1 | 6.89 | 7.06
11 | CCGATTAACATCATTTCCCTTGCTGATGTTAATCGGGTCTTGATTCGCTTGACGCTGCTG | 2.33 | 3.78 | 3.79 | 1.62 | 1.3 | 3.29 | 2.9
12 | CCGATTAACATCAGAGTTCCCCCTGATGTTAATCGGGTCTTGATTCGCTTGACGCTGCTG | 7.64 | 7.87 | 8.12 | 8.96 | 7 | 6.05 | 6.39
13 | CCGATTAACATCAAGGGGGGGTGTGATGTTAATCGGGTCTTGATTCGCTTGACGCTGCTG | 4.34 | 2.8 | 3.53 | 4.12 | 4.4 | 3.77 | 4.28
